For one experiment, the target named is Albumin (Bos taurus) (UniProt P02769). The experiment in a line: compounds binding labelled BSA control protein – biochemical, small-molecule microarray, Alexa647 label, 635/667 nm fluorescence, artefact control for SMM control protein annotation, profiling panel (AID 1118).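 Also: score merges 667 nm emission intensity and signal-to-noise per printed compound spot.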 The settings on record: BSA-A647 binding, fluorescence 635 nm, higher = more signal.
A short description of experiment [1]: probe aXIP binding to arrayed compounds – biochemical, NeuroSMM set, 635/667 nm fluorescence, primary screen (AID 1119).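 Also: probe is the protein aXip251-270 applied at 1 µg/mL to compound-printed slides; binding of probe to printed compounds measured as 667 nm fluorescence plus signal to noise.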 The settings on record: small-molecule microarray, higher = more signal, called active from +8 up or from −8 down.
The nature of experiment [2]: probe aNOTCH3 binding on compound microarray – biochemical, small-molecule microarray, 635/667 nm fluorescence, primary screen (AID 1120).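 Also: probe is a biotin-tagged antibody raised against NOTCH3 rather than NOTCH3 protein; score merges spot fluorescence near 667 nm with spot signal to noise.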 The settings on record: higher = more signal.
A short description of experiment [3]: probe aNOTCH2 binding on compound microarray – biochemical, small-molecule microarray, 635/667 nm fluorescence, primary screen (AID 1121).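 Also: score merges feature fluorescence read at 667 nm with its signal to noise.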 The settings on record: higher = more signal.
The target in experiment [4] is Carbonic anhydrase 2 (Homo sapiens) (UniProt P00918). The experiment in a line: compounds binding carbonic anhydrase 2 – biochemical, small-molecule microarray, Alexa647-labelled CAII, profiling panel (AID 1122). As to conditions: CAII-A647 binding fluorescence, higher = more signal.
The nature of experiment [5]: COS7 lysate on small-molecule microarray, probe aHis, 635 nm (AID 1123).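 Also: z-score combines 667nm fluorescence intensity with signal-to-noise per printed compound spot.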 As to conditions: COS7 cell lysate, fluorescence, higher = more signal.
A short description of experiment [6]: probe aLAP1 signal on lysate-treated microarray – cell lysate, small-molecule microarray, COS7 lysate, primary screen (AID 1124).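 Also: lysate comes from COS7 cells expressing LAP1 and is applied at 0.3 µg/mL; score merges spot fluorescence near 667 nm with signal-to-noise over triplicate slides.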 The settings on record: probe aLAP1, fluorescence, higher = more signal.
The test system of another experiment is Sam68 (KHDRBS1). The experiment in a line: compounds binding KHDRBS1 protein – biochemical, small-molecule microarray, 635 nm fluorescence, primary screen (AID 1125).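 Also: score merges 667 nm channel intensity with signal to noise over triplicate slides.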 As to conditions: higher = more signal.
Experiment [7] relates to Chordin-like protein 2 (CHRDL2). Nature of the experiment: compounds binding chordin-like 2 – biochemical, small-molecule microarray, 635 nm fluorescence, primary screen (AID 1126).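 Also: printed compound slides probed with Chrdl2 protein at 4 µg/mL for 1 h at 4 C; score merges 667 nm emission intensity with signal to noise over three replicate slides.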 As to conditions: fluorescence 635 nm, higher = more signal.
The target of experiment [8] is Concanavalin-A (Canavalia ensiformis) (UniProt P02866). Nature of the experiment: compounds binding concanavalin A lectin – biochemical, small-molecule microarray, Alexa647 label, 635 nm, artefact control for SMM control protein annotation, primary screen (AID 1127).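 Also: z combines 667 nm emission intensity with signal-to-noise across three replicate slides.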 As to conditions: ConA-A647 binding fluorescence, higher = more signal.

The structures appear in SMILES notation. The source made the active and inactive calls.

Sequence of Concanavalin-A (Canavalia ensiformis) (P02866 whole entry, looked up): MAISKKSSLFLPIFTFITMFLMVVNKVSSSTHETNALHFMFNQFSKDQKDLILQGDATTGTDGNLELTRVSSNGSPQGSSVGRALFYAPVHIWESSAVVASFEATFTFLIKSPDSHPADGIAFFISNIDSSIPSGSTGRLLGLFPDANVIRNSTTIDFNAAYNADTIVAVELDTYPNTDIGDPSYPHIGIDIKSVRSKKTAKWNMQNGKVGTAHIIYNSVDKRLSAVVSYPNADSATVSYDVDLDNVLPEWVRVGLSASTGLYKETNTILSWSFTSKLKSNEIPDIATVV
Sequence of Albumin (Bos taurus) (P02769 whole entry, looked up): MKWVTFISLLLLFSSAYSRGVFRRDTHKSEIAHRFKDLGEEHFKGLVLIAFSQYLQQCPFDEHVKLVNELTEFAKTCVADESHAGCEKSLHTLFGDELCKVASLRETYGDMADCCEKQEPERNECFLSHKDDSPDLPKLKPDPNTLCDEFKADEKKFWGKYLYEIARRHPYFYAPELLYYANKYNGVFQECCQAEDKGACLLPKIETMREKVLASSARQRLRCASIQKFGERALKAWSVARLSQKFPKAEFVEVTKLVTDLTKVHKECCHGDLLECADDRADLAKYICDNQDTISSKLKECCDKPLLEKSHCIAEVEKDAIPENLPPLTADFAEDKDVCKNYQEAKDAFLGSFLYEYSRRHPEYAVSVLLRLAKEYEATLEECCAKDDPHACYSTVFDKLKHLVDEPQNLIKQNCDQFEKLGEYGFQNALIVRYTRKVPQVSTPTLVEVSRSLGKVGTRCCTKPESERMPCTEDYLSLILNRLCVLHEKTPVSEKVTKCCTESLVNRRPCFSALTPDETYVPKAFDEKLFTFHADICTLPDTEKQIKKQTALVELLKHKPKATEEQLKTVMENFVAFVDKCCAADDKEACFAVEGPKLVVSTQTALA

As for `C=CCC(OC(C)=O)[C@@H]1[C@@H](N(Cc2ccc(-c3cccc(C(F)(F)F)c3)o2)C(=O)c2ccc(C)cc2)c2cc(OCCCO)ccc2N1C(=O)c1ccc(-c2ccccc2)cc1` (stereo not given in full), the composite z-score with Albumin (Bos taurus) was -0.405; in experiment [2], 0.0026; in experiment [3], -0.115; in [4], 0.376; in [5], -0.0056; in experiment [6], -0.0012. Moreover, the composite z-score in the experiment with Sam68 (KHDRBS1) was -0.597; in experiment [7], 0.031; in experiment [8] it was 0.854. Moreover, in experiment [1], the composite Z-score is 0.244 (inactive).
Consider `CO[C@H]1O[C@H](CO)[C@@H](OC(=O)Nc2ccc(Oc3ccccc3)cc2)[C@H](OC(=O)Nc2ccccc2)[C@H]1OC(=O)Nc1ccccc1`, for which the composite z-score with Albumin (Bos taurus) is 0.832; in experiment [2], 0.295; in experiment [3], -0.0064; in experiment [4] it was 0.467; in [5], 2.09; in experiment [6], -0.0652. The composite z-score in the experiment on Sam68 (KHDRBS1) was 1.3; in experiment [7], -0.0078; in experiment [8], 1.16. The composite Z-score in experiment [1] was 0.914 (inactive).
As to `O=C1O[C@@H](c2ccccc2)[C@@H](c2ccccc2)N2[C@@H](c3ccccc3OCCO)[C@]3(C(=O)Nc4ccc(C#CC5(O)CCCCCC5)cc43)[C@@H](C(=O)Nc3nc4ccccc4s3)[C@H]12`, the composite z-score with Albumin (Bos taurus) is 0.663; in experiment [2], 0.283; in experiment [3] it was -0.0904; in [4], 0.453; in experiment [5], 1; in [6], 0.246. The values for the composite z-score (in the experiment with Sam68 (KHDRBS1); in [7]; in experiment [8]) were 1.02, 0.784 and 0.723, respectively. Moreover, the composite Z-score in experiment [1] is -0.0544 (inactive).
On to `CC(C)OC(=O)CC(=O)CC(O)c1ccc(C#N)cc1` (stereo not given), for which the composite z-score is -0.181 in the experiment with Albumin (Bos taurus); -0.0377 in [2]; 0.174 in experiment [3]; 0.0258 in [4]; 0.657 in [5]; 0.649 in [6]. Also, the composite z-score in the experiment with Sam68 (KHDRBS1) is 0.438; in experiment [7], -1.19; in experiment [8] it was -0.6. Besides, the composite Z-score in experiment [1] is 0.0371 (inactive).
In the case of `CO[C@H]1O[C@H](CO)[C@@H](OC(=O)Nc2ccc3c(c2)OCO3)[C@H](OC(=O)Nc2ccccc2)[C@H]1OC(=O)Nc1ccccc1`, the composite z-score is -0.21 in the experiment with Albumin (Bos taurus); 0.0773 in [2]; -0.102 in experiment [3]; 0.406 in experiment [4]; 2.04 in experiment [5]; 0.637 in experiment [6]. Besides, the composite z-score in the experiment with Sam68 (KHDRBS1) amounted to 1.19; in experiment [7] it was 0.261; in experiment [8], 0.143. Moreover, in experiment [1], the composite Z-score was 0.118 (inactive).
As for `COc1ccc([Si](C)(C)[C@H]2[C@H](CCn3cc(CCO)nn3)O[C@@]3(C(=O)N(Cc4ccc(N5CCOC5=O)cc4)c4ccccc43)[C@@H]2C)cc1`, the composite z-score in the experiment with Albumin (Bos taurus) is 0.535; in experiment [2], -0.0126; in experiment [3], -0.112; in experiment [4], 0.458; in experiment [5], 1.94; in experiment [6], 0.622. In addition, the composite z-score in the experiment on Sam68 (KHDRBS1) was found to be 1.23; in experiment [7] it was 0.21; in experiment [8], 0.702. For the same compound, the composite Z-score in [1] was 0.533 (inactive).
For `O=C1C2C=CC(C(O)c3ccc(-c4ccccc4)s3)N(n3cnnc3)C2C(=O)N1Cc1ccccc1` (stereo not given), the composite z-score is -0.314 with Albumin (Bos taurus); 0.0519 in experiment [2]; -0.0467 in experiment [3]; 0.465 in experiment [4]; 0.942 in [5]; 0.253 in experiment [6]. The figures for the composite z-score (in the experiment with Sam68 (KHDRBS1); in [7]; in [8]) were 0.145, -0.42 and 0.615, respectively. Besides, the composite Z-score in experiment [1] is -0.34 (inactive).
For `COCCOC(=O)N1C(=O)[C@@]2(c3ccccc31)[C@H](C(=O)NC[C@H](O)c1ccccc1)[C@H]1C(=O)O[C@H](c3ccccc3)[C@H](c3ccccc3)N1[C@@H]2c1ccc(OCCO)cc1`, the composite z-score was 0.605 with Albumin (Bos taurus); 0.267 in experiment [2]; -0.0959 in experiment [3]; 0.492 in [4]; 1.53 in [5]; -0.0994 in experiment [6]. Moreover, the figures for the composite z-score (in the experiment on Sam68 (KHDRBS1); in experiment [7]; in experiment [8]) were 1.3, 1.22 and 1.12, respectively. In addition, the composite Z-score in experiment [1] was -0.404 (inactive).
`CC(=O)NCCCC[C@@H]1NC(=O)[C@@H]2C[C@H](C(=O)NCCCCN(C)C)[C@H](c3ccc(O)cc3)N2C1=O`: the composite z-score with Albumin (Bos taurus) was -0.503; in experiment [2], -0.292; in experiment [3], -0.14; in experiment [4], -0.0303; in [5], -0.089; in experiment [6] it was 0.765. Also, the composite z-score in the experiment with Sam68 (KHDRBS1) is -0.781; in experiment [7], 0.46; in experiment [8], -0.612. Moreover, the composite Z-score in experiment [1] was 0.48 (inactive).
In the case of `CCCN1C(=O)[C@]2(COC(c3ccc(OCCCO)cc3)=N2)Cc2ccccc21`, the composite z-score in the experiment with Albumin (Bos taurus) is 0.0531; in experiment [2], -0.0026; in experiment [3], -0.0009; in experiment [4], 0.64; in experiment [5], 1.93; in experiment [6], -0.218. For the same compound, the composite z-score in the experiment with Sam68 (KHDRBS1) is 1.11; in experiment [7] it was -0.125; in [8] it was 1.13. Further, the composite Z-score in experiment [1] is 0.305 (inactive).
In the case of `CCOC(=O)[C@H]1C[C@H]2O[C@@]23C[C@H]1C(=O)N1CCCC1[C@@H]3O[Si](C)(C)C(C)(C)C` (stereo not given in full), the composite z-score is -0.505 in the experiment with Albumin (Bos taurus); 0.0203 in [2]; -0.102 in experiment [3]; -0.123 in experiment [4]; 0.178 in experiment [5]; -0.244 in [6]. Moreover, the composite z-score in the experiment on Sam68 (KHDRBS1) is -0.445; in experiment [7], -0.694; in experiment [8] it was -1.61. For the same compound, the composite Z-score in experiment [1] is 0.545 (inactive).
`CC(c1ccccc1)C(O)C1C=CC2C(=O)NC(=O)C2N1Nc1ccccn1` (stereo not given): the composite z-score with Albumin (Bos taurus) came to 0.183; in [2], 0.0876; in [3], 0.0012; in [4] it was 0.531; in [5] it was 0.954; in experiment [6] it was 0.398. Moreover, the results for the composite z-score (in the experiment with Sam68 (KHDRBS1); in experiment [7]; in experiment [8]) were 1.1, 0.407 and 0.901, respectively. Besides, in experiment [1], the composite Z-score was 0.239 (inactive).
`O=C1O[C@@H](c2ccccc2)[C@@H](c2ccccc2)N2[C@@H](c3ccc(OCCO)cc3)[C@]3(C(=O)Nc4ccc(C#CC5=CCCCC5)cc43)[C@@H](C(=O)O)[C@H]12`: the composite z-score stood at 0.953 with Albumin (Bos taurus); 0.206 in experiment [2]; 0.0588 in [3]; 0.499 in [4]; 0.866 in [5]; 0.711 in [6]. Moreover, the results for the composite z-score (in the experiment with Sam68 (KHDRBS1); in [7]; in [8]) were 1.3, 0.0501 and 1.16, respectively. For the same compound, the composite Z-score in experiment [1] was 0.556 (inactive).
Take `COCCOC(=O)N1C(=O)[C@@]2(c3cc(C#CCCO)ccc31)[C@H](C(=O)NC[C@H](O)c1ccccc1)[C@H]1C(=O)O[C@H](c3ccccc3)[C@H](c3ccccc3)N1[C@@H]2c1ccc(O)cc1`: the composite z-score is 0.508 in the experiment with Albumin (Bos taurus); -0.0362 in [2]; -0.115 in experiment [3]; 0.568 in [4]; 0.813 in [5]; 0.16 in [6]. The composite z-score with Sam68 (KHDRBS1) is 0.053; in experiment [7], -0.496; in experiment [8] it was 1.09. Further, the composite Z-score in [1] is -0.302 (inactive).

These data come from PubChem BioAssay.
